ChEMBL document CHEMBL4888484, “Replenishing the malaria drug discovery pipeline: Screening and hit evaluation of the MMV Hit Generation Library 1 (HGL1) against asexual blood stage Plasmodium falciparum ,using a nano luciferase reporter read-out” (2022)
Among all 4,800 compounds or so, about 410 (8.5%) showed an effect of 50% or more. This is one part of a sample in which strong results are shown more often than they occur.

System: Plasmodium falciparum
Experiment: Confirmatory screen in NF54 pLDH assay, in single point, at 2uM, 72h
Assay type: functional, Erythrocyte
Settings: timepoint 72 hour

Row | Structure (SMILES) | % Inhibition [%]
1 | Cc1ccc(NC(=O)Cn2c(C)cc(=O)c3sccc32)cc1Cl | -2
2 | COc1cccc2c(N3CC[C@]4(CNC(=O)C4)C3)nccc12 | 2
3 | COc1ccc2c(c1)CN(C(=O)C1CC3CCC1C3)CC2 (stereo unspecified) | 11
4 | CC(=O)c1cccc(NC(=O)Cn2c(=O)n(CCc3ccccc3)c(=O)c3ccccc32)c1 | 10
5 | Fc1cccc(F)c1-n1c(CN2CCCCC2)csc1=S | -5
6 | O=C(NC1=NN2C(=NC(c3ccc(Cl)cc3)=C[C@H]2c2ccc(F)cc2)N1)c1ccc(Cl)cc1 | 13
7 | CCn1cc(C(=O)O)c(=O)c2cc(F)c(N3CCN(S(=O)(=O)c4ccccc4)CC3)cc21 | -6
8 | Cc1ccc2nc(O)c3nnc(C)n3c2c1 | 15
9 | N#Cc1cccc(-c2n[nH]c3c2CN(c2ccc(-c4ccccc4)nn2)CC3)c1 | 100
10 | CCc1nnc2ccc(S(=O)(=O)N(CC#N)c3ccccc3)cn12 | -16
11 | CC1CCC(N2CC(C(=O)N(C3CC3)C(C)C(C)C)CC2=O)CC1 (stereo unspecified) | 1
12 | O=C(COc1ccc(Cl)cc1)N1CC(n2cnnc2C2CC2)C1 | -4
13 | O=C1Nc2ccccc2[C@@]12Nc1ccccc1CO2 | 9
14 | COc1cc(CNC2CCCCC2)cc(Br)c1OCc1ccccc1Cl | 8
15 | COc1ccc(NC(=O)CCC(=O)NCc2ccco2)cc1 | 15
16 | O=C(NCCCN1CCOCC1)c1ccc(-c2cnc(NC3CCCCC3)nc2)cc1 | -15
17 | CC(Oc1ccc2c(c1)C(c1ccccc1)N(Cc1ccccc1F)CC2)C(=O)NC1CC1 (stereo unspecified) | 50
18 | Cc1ccc(CN(C)C2CCCCC2)o1 | -12
19 | N#Cc1c(-c2ccccc2)cc(-c2ccccc2)nc1S(=O)(=O)Cc1ccccc1 | 43
20 | O=C(N[C@@H]1CC=C(c2ccc(F)cc2)CC1)c1nc2n(n1)CCCN2 | 10
21 | O=S(=O)(c1ccccc1F)C1CNC1 | -18
22 | Cc1cc(=O)[nH]c(N2CCCCCC2)n1 | 8
23 | CCc1nc(C(=O)N2C[C@@H]3CCCN(C(=O)c4coc(CC)n4)[C@@H]3C2)co1 | 0
24 | O=S1(=O)CCN(OCc2ccc(Cl)cc2)CC1 | 15
25 | O=C(Nc1cccc(Cl)c1)c1ccc(-c2cnc(N3CCCC3)nc2)cc1 | -19
26 | CC(C)c1cc(=O)[nH]c(-n2nc(C3CC3)cc2NC(=O)Cc2ccc(Cl)cc2)n1 | 67

Row | Structure (SMILES) | % Inhibition [%]
27 | COc1ccccc1NC(=O)c1cnn2c3c(cnc12)CCCCC3 | 3
28 | Cc1cccc2c(-c3cc(N)nc(N)n3)c[nH]c12 | 100
29 | C#CCNC(=O)[C@H](C#N)c1nc(C)c(C)s1 | 10
30 | O=C(CN1CCC(c2ccc(F)c(F)c2)CC1)NCc1cccnc1 | -8
31 | CNc1nc(C)cc(C(=O)Nc2ccc(Cl)cc2NC(C)=O)n1 | 5
32 | Cc1ccc(Cl)cc1N1CCN(C(=O)c2ccc3noc(-c4ccc(F)cc4)c3c2)CC1 | -13
33 | Cc1nn(-c2nc3ccccc3[nH]2)c(O)c1CCC(C)C | 68
34 | O=C1OCc2cc(NC(=O)[C@@H]3COc4ccccc4O3)ccc21 | 10
35 | COC1(C)CN(c2cnc(C#N)cn2)C1 | 2
36 | COc1cccc(-c2nc3n(c2C(=O)Nc2ccccc2C#N)CCS3(=O)=O)c1 | 9
37 | C[C@H](NC(=O)c1cc(-c2ccc(F)cc2)ns1)c1ccccn1 | 9
38 | COc1ccc(-c2cc(C(=O)N[C@H]3CCN(c4ccc(=O)n(C)n4)C3)c(C)n2C)cc1 | 41
39 | CNC(=O)CNC(=O)c1cccc(Cl)c1 | 12
40 | C[C@H](Nc1nc(N2CCCCC2)nc2ccccc12)c1ccccc1 | -6
41 | COc1ccccc1N1CCN(Cc2nc3ccccc3c(=O)n2-c2ccc(F)cc2)CC1 | 12
42 | COc1cc(C(=O)NC2CCCCC2)cc2occc12 | 0
43 | COc1ccccc1C(=O)NC1=NN2C(=NC(c3ccc(Cl)cc3)=C[C@H]2c2ccc(Cl)cc2)N1 | 92
44 | Cc1noc(C)c1C(=O)NC[C@H](O)Cn1ccccc1=O | 6
45 | CCN1c2cc(C(=O)NCc3ccccc3)ccc2C(=O)N2CCCC[C@H]21 | 7
46 | N#Cc1c(NC(=O)Nc2cn3ccccc3c2C#N)cn2ccccc12 | 35
47 | COC(=O)c1cccc(C#Cc2cccc(NC(=O)c3cnc(C)cn3)c2)c1 | -9
48 | CC[n+]1ccc(-c2ncc(-c3ccc(C(C)(C)C)cc3)o2)cc1 | 55
49 | COc1cccc(NC(=O)Cn2c(C)ccc(NS(=O)(=O)c3ccc(C)cc3)c2=O)c1 | 59
50 | CO[C@H]1CCOC2(CCN(C(=O)c3ccccc3F)CC2)C1 | 9
51 | Nc1ncc(C(=O)N2CCC3(CCCCCC3)C2)s1 | 98
52 | COc1cccc(Cn2c(=O)c3sccc3n(CC(=O)Nc3ccc4c(c3)OCO4)c2=O)c1 | 16

Row | Structure (SMILES) | % Inhibition [%]
53 | CCn1cc(C(=O)Nc2ccc(C(=O)N3CCCCC3)cc2)cn1 | 5
54 | COC(=O)c1ccc(Nc2nc(C)c3nc(C)n(-c4ccc(C(=O)OC)cc4)c3n2)cc1 | 3
55 | Cc1noc(C)c1NS(=O)(=O)c1ccc2c(c1)OCCCO2 | 0
56 | O=C(NCC1CC1)c1cn[nH]c1-c1ccccc1 | 1
57 | COc1ccc(N(C)S(=O)(=O)c2ccsc2-c2nc(-c3cccnc3)no2)cc1Cl | -2
58 | O=C(O)CCCC(=O)NCCc1ccc(Cl)cc1 | -19
59 | O=C(NCc1ccncc1)c1ccco1 | -2
60 | COc1cc(NC(=O)c2ccccc2Cl)cc(S(=O)(=O)c2ccc(Cl)cc2)c1 | -15
61 | O=c1c2ccccc2nc2cc(-c3ccc(O)cc3)c(-c3ccccc3)nn12 | 28
62 | CCc1sc(N(C(=O)CCc2ccccc2)c2ccc(C)cc2C)nc1-c1ccc(OC)cc1 | 9
63 | CC[C@@H](CO)NC(=O)Nc1ccc(F)cc1 | 8
64 | COc1cccc(-c2cc(C(=O)N3CCCN(C(=O)c4cc(-c5cccc(OC)c5)nc5ccccc45)CC3)c3ccccc3n2)c1 | -26
65 | CC(=O)N[C@@H]1CN(Cc2nccn2Cc2ccccc2)C[C@H]1c1nccn1C | 12
66 | Cc1ccc(S(=O)(=O)N2CCCC(=O)c3ccccc32)cc1 | 0
67 | CC(C)c1cc(=O)[nH]c(-n2nc(C3CC3)cc2NC(=O)COc2ccc3ccccc3c2)n1 | 65
68 | Cc1oc(-c2ccc(C(=O)Nc3cccc(Cl)c3C)cc2)nc1COc1ccccc1 | 9
69 | Cc1nnc(CNC(=O)Nc2cccc3c4c(oc23)CCCC4)o1 | 72
70 | COc1ccc(CCN[C@@H]2c3ccccc3C(=O)N2C2CCCCC2)cc1OC | 10
71 | CNC(=NCC(C)(C)c1ccc(OC)cc1)NC | 7
72 | CN(C(=O)Cn1c(=O)n(-c2cc(F)cc(F)c2)c(=O)c2sccc21)c1ccccc1 | 9
73 | COc1ccc(CN2CC[C@@H]3C(=O)NCCCCCCN(Cc4ccncc4)[C@@H]3C2)cc1Cn1ccnc1 | 37
74 | COc1ccc(CCNCC(=O)Nc2c3c(nc4ccccc24)N(C)CC3)cc1OC | 6
75 | Cc1ccc(S(=O)(=O)N2CC[C@H](CC(=O)NCc3ccccc3)C2)c(C)c1 | -22
76 | Cc1nc(C(=O)Nc2[nH]c(=O)ncc2F)c(-c2ccccc2)o1 | 70
77 | O=S(=O)(c1cccc(Cl)c1)N1CCc2nc(N3CCCCC3)nc(Oc3ccccc3)c2C1 | 78
78 | CCN1C(=O)CN(C(=O)c2cccc(C)c2)CC12CCOCC2 | 9

Row | Structure (SMILES) | % Inhibition [%]
79 | CCn1nc(-n2cnnc2)c(NS(=O)(=O)c2cccc(Cl)c2)c1C | 3
80 | CCOc1cc(CNCCN2CCOCC2)cc(Cl)c1OCc1ccccc1 | 9
81 | c1ccc(N2CCN(C3CCN(Cc4ccncc4)CC3)CC2)cc1 | -2
82 | Cc1nn(-c2ncccn2)c2c1[C@@H](c1ccccc1)CC(=O)N2 | -15
83 | N=C(N)NCc1ccc(COCc2ccccc2)cc1 | 17
84 | CCC(=O)Nc1nc2c(OC)cc(NS(=O)(=O)c3c(C)noc3C)cc2s1 | 10
85 | CCCOc1ccc(CNC(=O)CCn2ccn3nc(-c4ccc(C)c(C)c4)cc3c2=O)cc1 | 5
86 | CCOc1ccc(C2c3[nH]c4ccccc4c3C[C@H]3C(=O)N(C4CCN(Cc5ccccc5)CC4)CC(=O)N23)cc1OC (stereo partly specified) | 79
87 | CCOc1ccc(-c2cc(NC(=O)c3cc(-c4cccnc4)nc4ccccc34)on2)cc1OCC | 98
88 | Nc1ccnc(OCc2ccccc2)n1 | -16
89 | COc1ccc2[nH]c3c(c2c1)CC(C(=O)O)NC3c1ccc(OC)c(CN2CCN(c3ccccc3F)CC2)c1 (stereo unspecified) | 72
90 | Cc1cc(C)cc(-n2cc(C(=O)NCCCc3ccccc3)nn2)c1 | 8
91 | COc1cccc(S(=O)(=O)N(C)[C@H]2CCc3n[nH]c(=O)n3CC2)c1 | 1
92 | Cc1ccc(-c2csc(NC(=O)c3cccc(C(=O)Nc4nc(-c5ccc(C)cc5C)cs4)n3)n2)c(C)c1 | -7
93 | c1ccc(-c2nc(C[n+]3ccc4c(c3)CCCC4)cs2)cc1 | 56
94 | CC(C)c1nc(C(=O)Nc2ccccc2CN2CCNC2=O)cs1 | 5
95 | CS(=O)(=O)CC1(CC(=O)N[C@H](c2ccccc2)C2CCC2)CC1 | 11
96 | Cc1cccc2ncnc(N(C)[C@@H](C)Cc3ccc(O)cc3)c12 | 84
97 | Cc1cc(=O)n(CC(=O)Nc2ccc(Cl)c(C(F)(F)F)c2)c(-c2ccc(F)cc2)n1 | 0
98 | Cc1ccc(S(=O)(=O)N2CCN(S(C)(=O)=O)C2)cc1 | -3
99 | CC1(C)CCCc2sc(NC(=O)N[C@H]3CCOC4(CCC4)C3)nc21 | 1
100 | COc1ccc(NC(=O)[C@@H](C)C2CCOCC2)cc1 | -5
101 | Cc1cc(-n2c(C)cc(C(=O)Cn3c(C(F)(F)F)ccc(C(N)=O)c3=O)c2C)no1 | 23
